PubChem BioAssay (NCI)
About 83,000 compounds went through this panel and 20% of them were active in at least one assay; those are over-represented in the sample as a whole.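 Cells were grown in 96-well plates and exposed to the test compound at a single concentration for 48 hours; results are reported as percent growth, with values below 10 considered active.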 A number with no mark means an inactive call. Active and inactive are the calls of the source.

Test system: HS 578T breast
Assay: NCI-60 one-dose screen, 48 h (100 = growth as untreated, 0 = no growth, -100 = all killed)
Settings: 10 µM unless noted
Experimental: Growth inhibition of the HS 578T human tumor cell line is measured as a screen for anti-cancer activity. Cells are grown in 96 well plates and exposed to the test compound for 48 hours. Compounds are tested at a single concentration, which is 10^-5 M for most compounds. The reported endpoint is percent growth (GI% or GIPRCNT), where numbers from 0 - 100% represent growth inhibition, and numbers from -100% - 0 represent cell death. For example, a value of 40 represents 60% growth inhibition. A value of 0 means no net growth occurred over the course of the experiment. A value of -40 indicates 40% of cells at the beginning of the experiment died by the end of the experiment. A value of -100 means all cells are dead at the end of the experiment.
NCI-60 Human Tumor Cell Lines Screen was performed using the standard one-dose NCI protocol, which is described in more detail at https://dtp.cancer.gov/discovery_development/nci-60/default.htm.
Compounds with GIPRCNT values below 10 were considered active. Activity score was based on GIPRCNT using the following formula: […]
Score is 0 for GIPRCNT values of 100 or above, 50 for GIPRCNT values of 0, and 100 for GIPRCNT values of -100.

In the case of `COc1ccc(-c2cnoc2-c2ccc(OC)cc2O)cc1`, the growth is reported as -7.48% (active).
In the case of `N#Cc1ccc(N2Cc3ccccc3OC3=C2C(=O)c2c(O)ccc(O)c2C3=O)cc1`, the growth is reported as -14.4% (active).
For `COc1cc(-c2nn(-c3cccc(NC(=O)c4cccc(C(F)(F)F)c4)c3)cc2-c2ccncc2)ccc1Cl`, the growth was -5.69% (active).
For `COc1ccc(C2=Nn3c(nnc3-n3nc(C)cc3C)SC2)cc1`, the growth was 7.5% (active).
In the case of `CCCCCCCCCCCCCCCCCCNC(=O)[C@H]1CSC(c2cccs2)N1` (stereo not given in full), the growth is reported as -31.7% (active).
With `O=[N+]([O-])c1cc(S(=O)(=O)Oc2ccccc2)ccc1Cl` the growth was -7.12% (active).

Going from `NC(=O)CCCN1C/C(=C\c2ccccc2)C(=O)c2ccccc21` to `NNc1cccc(/C=C/c2ccccc2)cc1=O`, the growth falls from 99.6% to 78.5%.

First: Fc1ccc(-c2nc(-c3nc4ncccc4[nH]3)cc3c2[nH]c2ccccc23)cc1F
Second: Cc1ccc(Cc2c(C=O)nc(N)[nH]c2=O)c2ccccc12
The growth of the first is lower: 96% for the first, 109% for the second.

Going from `CC(=O)Nc1nc(N)nc(NC(C)=O)c1N=O` to `COc1ccc(-c2cc(-c3ccccc3)nc(SCCCC(=O)NO)n2)cc1OC`, the growth falls from 104% to 18%.

Compared with `O=C1NN(C(=O)c2ccc(Cl)cc2)C(c2ccccc2)=N/C1=C\c1cn(-c2ccccc2)nc1-c1ccccc1`, `Cc1ccc(S(=O)(=O)/C(=C\c2ccc(Cl)cc2)C(=O)c2ccccc2)cc1` is higher in growth: 94.8% for the first, 119% for the second.

First: CCCCCCCCCCCCCCCCCCNC(=O)[C@H]1CSC(c2ccc(OC)cc2O)N1 (stereo not given in full)
Second: CCC(=O)Oc1ccc(/C(=C(/C)Cc2cccc(OC)c2)c2ccc(OCCN(C)C)cc2)cc1
The growth of the first is lower: 55% for the first, 93.5% for the second.

Compared with `CC(C)(C)n1cc(-c2ccnc(NCCCNS(=O)(=O)c3ccc(F)cc3)c2)c(-c2cccc(O)c2)n1`, `CC(C)(C)n1cc(-c2ccnc(NCCNS(=O)(=O)c3ccc(Cl)cc3)c2)c(-c2cccc(O)c2)n1` is higher in growth: 52.4% for the first, 66% for the second.

Compared with `OCc1ncc(-c2ccccc2)s1`, `CN(C)CC(C(=O)c1ccccc1)c1ccccc1` (stereo not given) is lower in growth: 108% for the first, 60.5% for the second.

Going from `O=S1(=O)CCC(N(/N=C/c2ccco2)c2ccccc2)C1` (stereo not given) to `O=C(N/N=C/C=C\c1ccccc1)C(=O)N/N=C/C=C/c1ccccc1`, the growth rises from 94.3% to 116%.

First: COc1ccc(Nc2nn3c(C)cc(C)nc3c2C(=O)Nc2ccc(C)cc2)c(OC)c1
Second: COc1ccc(-c2ccc(-c3ccc(C(=N)N)cn3)s2)cc1OC
The growth of the first is higher: 105% for the first, 97.2% for the second.

First: COc1cc(C(=O)/C=C/c2c(C)n([O-])c3ccc(C(F)(F)F)cc3[n+]2=O)cc(OC)c1OC
Second: Cc1c(C(=O)/C=C/c2csc3ccccc23)[n+](=O)c2ccccc2n1[O-]
The growth of the first is higher: 119% for the first, 93.9% for the second.

First: COc1ccc(/C=C2\Oc3cc(OCCCN4CCCC4)ccc3C2=O)cc1
Second: COc1ccc(S(=O)(=O)NCCCNc2nccc(-n3ccc4cccnc43)n2)cc1
The growth of the first is lower: 89.3% for the first, 92.3% for the second.

Going from `CC(C)(C)n1cc(-c2ccnc(NCCCNS(=O)(=O)c3ccccc3)c2)c(-c2cccc(O)c2)n1` to `O=C(Nc1ccncc1)C(=O)c1cn(S(=O)(=O)c2ccc(Oc3ccccc3)cc2)c2ccccc12`, the growth rises from 51% to 92%.

First: Clc1ccc2c(NC3CCC(NC4CCCCC4)CC3)ccnc2c1 (stereo not given)
Second: CC12CCCC(CC(=O)c3[nH]c4ccccc4c31)C2 (stereo not given)
The growth of the first is higher: 67.5% for the first, 12.8% for the second.

`CC12CCC3C4(C)COC(c5ccco5)OC4CCC3(C)C1CC(C1=CCOC1=O)O2` (stereo not given) and `CNc1ccc(Br)c2c1C(=O)c1ccccc1C2=O` are the same in growth: 107% for the first, 107% for the second.

First: CCN(CC)CCCC(C)Nc1c2ccc(Cl)cc2nc2cc(OC)c(OC)cc12 (stereo not given)
Second: CCCCCc1cc[n+](CC(=O)c2ccc([N+](=O)[O-])cc2)cc1
The growth of the first is lower: 44.2% for the first, 106% for the second.

First: O=[N+]([O-])c1cnc(Sc2ccncn2)s1
Second: O=C(O)COc1ccc(-c2cssc2=S)cc1
The growth of the first is lower: 58% for the first, 105% for the second.

Going from `CCOC(=O)C1=C(C)NC(C)=C(C(=O)OCC)C1(C)C` to `S=C1CC(=S)NC(=S)N1`, the growth falls from 107% to 101%.
